Test in all cases: DAPPL (digital affinity profiling via proximity ligation, sequencing); 10 mM Tris-HCl pH 7.5, 50 mM NaCl, 1 mM DTT, 4% glycerol, room temperature, 30 min; GST-TFs on glutathione beads, 16-mer random dsDNA library, 0.1% formaldehyde crosslink after washing; high values mean tight binding
Common to all, as to details: protein: recombinant; tags: N-terminal GST; dsDNA, one strand shown

One assay deals with T1, ELK1 (Homo sapiens, UniProt P19419 1-428).
T1 sequence: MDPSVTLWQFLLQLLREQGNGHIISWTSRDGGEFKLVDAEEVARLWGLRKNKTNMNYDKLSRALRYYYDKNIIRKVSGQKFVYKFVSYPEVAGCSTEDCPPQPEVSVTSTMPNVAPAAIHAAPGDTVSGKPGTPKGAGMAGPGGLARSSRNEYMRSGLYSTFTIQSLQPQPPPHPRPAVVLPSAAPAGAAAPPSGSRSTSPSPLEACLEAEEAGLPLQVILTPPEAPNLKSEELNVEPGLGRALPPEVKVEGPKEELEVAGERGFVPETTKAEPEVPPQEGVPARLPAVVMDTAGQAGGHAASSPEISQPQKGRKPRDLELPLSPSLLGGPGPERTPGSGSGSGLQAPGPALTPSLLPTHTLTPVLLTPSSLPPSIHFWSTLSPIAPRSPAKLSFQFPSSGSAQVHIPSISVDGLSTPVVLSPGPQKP
Summed up:
(§1)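 GST fusions of human transcription factors were expressed in yeast and captured with glutathione beads. Once given DNA barcodes and pooled alongside a tag-only sample, they were incubated for 30 min at room temperature with 200 nmole of a random double-stranded 16-mer DNA library in Tris/NaCl/DTT/glycerol buffer, then washed, crosslinked (0.1% formaldehyde), proximity-ligated, PCR-amplified and sequenced on an Illumina NextSeq500. The binding signal of each hexamer is its read frequency for a factor divided by its frequency for the tag-only sample.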

For a further assay, the target named is T2, GABPA (Homo sapiens, UniProt Q06546 1-454).
T2 sequence: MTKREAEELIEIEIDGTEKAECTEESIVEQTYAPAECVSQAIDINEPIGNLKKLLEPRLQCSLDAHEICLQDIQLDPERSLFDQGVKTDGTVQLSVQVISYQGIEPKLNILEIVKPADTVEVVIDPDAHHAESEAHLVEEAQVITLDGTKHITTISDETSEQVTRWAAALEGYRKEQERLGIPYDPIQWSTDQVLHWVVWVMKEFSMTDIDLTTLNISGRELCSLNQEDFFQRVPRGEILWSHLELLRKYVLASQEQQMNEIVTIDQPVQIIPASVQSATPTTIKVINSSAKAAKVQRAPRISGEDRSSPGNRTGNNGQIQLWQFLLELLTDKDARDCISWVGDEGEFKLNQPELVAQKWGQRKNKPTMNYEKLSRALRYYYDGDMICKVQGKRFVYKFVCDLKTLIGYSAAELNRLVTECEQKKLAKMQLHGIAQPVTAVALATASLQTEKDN
Summed up: as §1

The next assay addresses T3, ERG (Homo sapiens, UniProt P11308 1-479).
T3 sequence: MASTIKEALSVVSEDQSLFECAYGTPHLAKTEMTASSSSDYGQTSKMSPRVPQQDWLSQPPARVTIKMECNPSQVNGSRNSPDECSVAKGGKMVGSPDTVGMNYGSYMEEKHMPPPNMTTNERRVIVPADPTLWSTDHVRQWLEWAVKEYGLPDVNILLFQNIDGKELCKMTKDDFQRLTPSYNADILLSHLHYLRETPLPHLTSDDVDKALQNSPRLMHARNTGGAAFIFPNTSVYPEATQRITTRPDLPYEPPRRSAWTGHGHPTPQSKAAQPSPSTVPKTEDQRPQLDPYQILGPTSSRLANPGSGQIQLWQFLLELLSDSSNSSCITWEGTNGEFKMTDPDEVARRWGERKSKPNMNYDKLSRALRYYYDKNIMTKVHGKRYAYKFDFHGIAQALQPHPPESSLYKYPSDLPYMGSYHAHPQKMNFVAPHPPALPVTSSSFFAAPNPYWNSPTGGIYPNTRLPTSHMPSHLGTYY
Summed up: as §1

In a further assay the target is ELF1 (Homo sapiens, UniProt P32519 1-619). In short, it runs like this:
as §1

A further assay concerns the target T4, EHF (Homo sapiens, UniProt Q9NZC4 1-300).
T4 sequence: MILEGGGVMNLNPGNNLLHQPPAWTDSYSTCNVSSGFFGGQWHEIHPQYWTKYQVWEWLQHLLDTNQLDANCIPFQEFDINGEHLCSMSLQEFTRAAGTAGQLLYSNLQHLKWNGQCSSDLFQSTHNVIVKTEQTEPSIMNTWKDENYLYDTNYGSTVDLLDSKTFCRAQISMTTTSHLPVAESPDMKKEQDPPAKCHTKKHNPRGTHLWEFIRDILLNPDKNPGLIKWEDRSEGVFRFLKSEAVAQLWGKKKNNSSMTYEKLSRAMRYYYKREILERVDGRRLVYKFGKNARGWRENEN
In short, it runs like this: as §1

Another assay concerns the target SPI1 (Homo sapiens, UniProt P17947 1-270). In short, it runs like this: as §1
The next assay has as its target SPIB (Homo sapiens, UniProt Q01892 1-262). Summed up: as §1
In the next assay the target is T5, FEV (Homo sapiens, UniProt Q99581 1-238).
T5 sequence: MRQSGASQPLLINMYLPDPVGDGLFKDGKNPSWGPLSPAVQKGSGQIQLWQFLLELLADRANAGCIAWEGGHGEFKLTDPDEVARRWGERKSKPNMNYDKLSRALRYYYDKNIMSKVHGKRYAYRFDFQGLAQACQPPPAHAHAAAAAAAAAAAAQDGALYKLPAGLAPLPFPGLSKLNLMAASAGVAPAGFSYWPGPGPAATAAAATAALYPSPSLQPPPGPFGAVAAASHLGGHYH
In short, it runs like this: as §1

The next assay concerns the target ETV5 (Homo sapiens, UniProt P41161 1-510). Summed up:
as §1

A further assay deals with T6, ELK4 (Homo sapiens, UniProt P28324-2 1-405).
T6 sequence: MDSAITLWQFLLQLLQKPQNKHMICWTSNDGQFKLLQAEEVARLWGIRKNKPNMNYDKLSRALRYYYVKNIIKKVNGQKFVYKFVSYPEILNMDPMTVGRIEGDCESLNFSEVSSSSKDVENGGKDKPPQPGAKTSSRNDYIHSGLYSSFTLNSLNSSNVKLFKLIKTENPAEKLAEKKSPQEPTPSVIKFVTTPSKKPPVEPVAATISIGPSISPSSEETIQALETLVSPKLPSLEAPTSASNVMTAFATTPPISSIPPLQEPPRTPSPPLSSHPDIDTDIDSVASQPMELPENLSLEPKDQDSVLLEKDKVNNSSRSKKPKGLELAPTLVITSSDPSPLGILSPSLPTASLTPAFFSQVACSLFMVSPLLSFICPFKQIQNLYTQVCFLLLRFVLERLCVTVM
Summed up: as §1

Another assay has as its target T7, ELF3 (Homo sapiens, UniProt P78545 1-371).
T7 sequence: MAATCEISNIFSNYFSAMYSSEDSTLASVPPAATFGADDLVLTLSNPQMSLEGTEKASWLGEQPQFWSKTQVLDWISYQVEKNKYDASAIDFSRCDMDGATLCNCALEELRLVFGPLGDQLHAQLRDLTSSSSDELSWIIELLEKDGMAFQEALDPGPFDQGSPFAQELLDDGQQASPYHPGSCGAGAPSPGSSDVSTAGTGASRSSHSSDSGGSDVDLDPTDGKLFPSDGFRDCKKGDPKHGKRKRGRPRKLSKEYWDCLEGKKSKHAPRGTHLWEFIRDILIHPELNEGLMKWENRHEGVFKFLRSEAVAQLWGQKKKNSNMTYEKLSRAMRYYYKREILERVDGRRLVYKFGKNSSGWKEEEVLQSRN
In short, it runs like this:
as §1

Another assay concerns the target ETV1 (Homo sapiens, UniProt P50549 1-477). Summed up: as §1
For another assay, the target named is T8, ERF (Homo sapiens, UniProt P50548 1-548).
T8 sequence: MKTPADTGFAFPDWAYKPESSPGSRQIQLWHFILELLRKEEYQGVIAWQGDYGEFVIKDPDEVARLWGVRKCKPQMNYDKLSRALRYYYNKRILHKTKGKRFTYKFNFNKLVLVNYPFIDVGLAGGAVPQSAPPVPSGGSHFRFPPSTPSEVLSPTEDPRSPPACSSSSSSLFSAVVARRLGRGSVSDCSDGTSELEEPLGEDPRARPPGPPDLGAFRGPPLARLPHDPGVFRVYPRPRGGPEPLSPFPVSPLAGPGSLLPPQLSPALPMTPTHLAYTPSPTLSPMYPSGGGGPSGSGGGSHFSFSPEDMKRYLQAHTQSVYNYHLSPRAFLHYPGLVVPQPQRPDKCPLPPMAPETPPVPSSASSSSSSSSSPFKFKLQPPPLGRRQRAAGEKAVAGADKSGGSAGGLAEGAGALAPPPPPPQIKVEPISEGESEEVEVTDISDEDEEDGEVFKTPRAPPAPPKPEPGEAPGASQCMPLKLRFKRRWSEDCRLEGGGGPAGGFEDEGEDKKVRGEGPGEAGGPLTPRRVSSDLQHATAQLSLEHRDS
Summed up: as §1

Another assay deals with T9, ETV3L (Homo sapiens, UniProt Q6ZN32 1-361).
T9 sequence: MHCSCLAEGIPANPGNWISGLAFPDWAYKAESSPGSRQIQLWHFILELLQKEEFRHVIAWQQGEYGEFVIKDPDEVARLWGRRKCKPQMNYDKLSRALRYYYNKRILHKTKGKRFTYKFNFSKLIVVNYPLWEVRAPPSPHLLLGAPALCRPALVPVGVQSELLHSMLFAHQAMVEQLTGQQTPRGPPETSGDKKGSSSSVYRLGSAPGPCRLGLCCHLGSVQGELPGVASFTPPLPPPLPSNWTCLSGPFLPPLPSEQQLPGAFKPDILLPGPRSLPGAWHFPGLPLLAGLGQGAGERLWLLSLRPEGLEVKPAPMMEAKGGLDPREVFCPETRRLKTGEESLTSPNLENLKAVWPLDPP
Summed up: as §1

Another assay deals with T10, ETS2 (Homo sapiens, UniProt P15036 1-469).
T10 sequence: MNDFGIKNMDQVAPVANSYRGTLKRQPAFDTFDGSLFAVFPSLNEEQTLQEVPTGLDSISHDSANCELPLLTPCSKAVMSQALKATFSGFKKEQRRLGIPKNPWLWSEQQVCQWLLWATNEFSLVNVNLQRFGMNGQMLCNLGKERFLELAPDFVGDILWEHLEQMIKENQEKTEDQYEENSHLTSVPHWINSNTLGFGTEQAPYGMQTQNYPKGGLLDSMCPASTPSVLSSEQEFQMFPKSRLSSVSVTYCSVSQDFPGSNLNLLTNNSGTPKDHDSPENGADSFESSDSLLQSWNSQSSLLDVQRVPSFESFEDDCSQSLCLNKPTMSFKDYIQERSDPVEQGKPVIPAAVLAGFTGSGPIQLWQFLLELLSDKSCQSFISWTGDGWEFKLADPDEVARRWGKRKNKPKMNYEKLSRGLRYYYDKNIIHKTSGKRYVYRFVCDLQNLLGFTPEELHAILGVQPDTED
Summed up:
as §1

The next assay concerns the target T11, ETV7 (Homo sapiens, UniProt Q9Y603 1-341).
T11 sequence: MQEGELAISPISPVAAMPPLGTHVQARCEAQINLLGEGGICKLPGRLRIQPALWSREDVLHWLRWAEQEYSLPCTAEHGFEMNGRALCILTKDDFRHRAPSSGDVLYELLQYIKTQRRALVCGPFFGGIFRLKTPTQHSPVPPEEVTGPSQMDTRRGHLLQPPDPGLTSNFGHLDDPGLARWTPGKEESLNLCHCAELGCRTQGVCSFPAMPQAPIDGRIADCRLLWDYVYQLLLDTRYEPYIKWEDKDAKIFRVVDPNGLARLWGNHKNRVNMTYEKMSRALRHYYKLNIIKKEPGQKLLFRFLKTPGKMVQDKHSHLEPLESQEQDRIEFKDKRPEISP
In short, it runs like this: as §1

The target in a further assay is T12, ETV3 (Homo sapiens, UniProt P41162-2 1-143).
T12 sequence: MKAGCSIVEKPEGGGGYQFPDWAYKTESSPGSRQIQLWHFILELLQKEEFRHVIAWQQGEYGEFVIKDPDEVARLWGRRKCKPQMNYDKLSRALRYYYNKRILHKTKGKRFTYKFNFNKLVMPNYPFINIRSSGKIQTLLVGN
Summed up:
as §1

The target in the next assay is ETV6 (Homo sapiens, UniProt P41212 1-452). In short, it runs like this:
as §1

Chain of ETV5 (P41161 whole entry): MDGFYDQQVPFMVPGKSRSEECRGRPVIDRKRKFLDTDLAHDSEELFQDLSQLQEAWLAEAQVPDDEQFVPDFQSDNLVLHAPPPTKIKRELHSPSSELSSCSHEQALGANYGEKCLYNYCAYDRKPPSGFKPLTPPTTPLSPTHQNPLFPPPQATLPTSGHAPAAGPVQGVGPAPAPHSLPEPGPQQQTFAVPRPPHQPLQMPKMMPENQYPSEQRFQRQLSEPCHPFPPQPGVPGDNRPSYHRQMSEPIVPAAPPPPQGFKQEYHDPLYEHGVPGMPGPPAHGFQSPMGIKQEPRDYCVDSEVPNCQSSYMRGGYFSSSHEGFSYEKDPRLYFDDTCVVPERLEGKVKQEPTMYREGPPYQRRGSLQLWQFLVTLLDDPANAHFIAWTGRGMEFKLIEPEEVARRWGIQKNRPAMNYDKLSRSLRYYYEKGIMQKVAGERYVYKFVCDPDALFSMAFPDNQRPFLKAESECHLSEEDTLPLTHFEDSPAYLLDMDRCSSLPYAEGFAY
Chain of ETV1 (P50549 whole entry): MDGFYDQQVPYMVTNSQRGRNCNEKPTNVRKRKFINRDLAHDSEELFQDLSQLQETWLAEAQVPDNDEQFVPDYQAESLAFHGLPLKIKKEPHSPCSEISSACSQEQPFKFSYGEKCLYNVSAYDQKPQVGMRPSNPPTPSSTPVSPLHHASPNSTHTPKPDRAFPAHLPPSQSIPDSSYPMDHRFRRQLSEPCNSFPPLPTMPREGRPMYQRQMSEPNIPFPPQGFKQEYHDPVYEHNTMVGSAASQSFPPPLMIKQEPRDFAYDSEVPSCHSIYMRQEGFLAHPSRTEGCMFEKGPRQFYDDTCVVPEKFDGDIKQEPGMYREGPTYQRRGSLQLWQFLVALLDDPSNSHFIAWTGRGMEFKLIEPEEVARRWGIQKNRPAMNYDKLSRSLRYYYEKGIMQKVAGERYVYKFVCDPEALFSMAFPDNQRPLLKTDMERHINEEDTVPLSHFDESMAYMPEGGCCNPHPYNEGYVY
Chain of SPIB (Q01892 whole entry): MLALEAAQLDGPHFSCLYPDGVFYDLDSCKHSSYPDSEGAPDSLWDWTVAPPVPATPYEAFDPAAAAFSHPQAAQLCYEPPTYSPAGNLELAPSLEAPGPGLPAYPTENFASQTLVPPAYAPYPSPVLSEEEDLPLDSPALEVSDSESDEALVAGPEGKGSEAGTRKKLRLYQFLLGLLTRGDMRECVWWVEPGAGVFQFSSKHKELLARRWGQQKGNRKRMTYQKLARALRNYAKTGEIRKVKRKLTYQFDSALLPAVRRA
Chain of ETV6 (P41212 whole entry): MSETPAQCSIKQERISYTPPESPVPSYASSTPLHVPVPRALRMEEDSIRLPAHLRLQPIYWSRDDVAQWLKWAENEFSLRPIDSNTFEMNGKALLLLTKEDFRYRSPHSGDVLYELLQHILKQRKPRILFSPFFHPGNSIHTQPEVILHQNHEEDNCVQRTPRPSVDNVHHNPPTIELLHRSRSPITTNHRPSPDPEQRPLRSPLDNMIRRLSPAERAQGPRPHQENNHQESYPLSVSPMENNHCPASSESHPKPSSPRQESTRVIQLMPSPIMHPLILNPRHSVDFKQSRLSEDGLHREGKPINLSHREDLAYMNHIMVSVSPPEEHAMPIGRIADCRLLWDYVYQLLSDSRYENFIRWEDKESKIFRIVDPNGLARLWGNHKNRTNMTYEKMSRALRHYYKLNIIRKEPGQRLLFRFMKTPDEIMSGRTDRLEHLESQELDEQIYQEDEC
Chain of ELF1 (P32519 whole entry): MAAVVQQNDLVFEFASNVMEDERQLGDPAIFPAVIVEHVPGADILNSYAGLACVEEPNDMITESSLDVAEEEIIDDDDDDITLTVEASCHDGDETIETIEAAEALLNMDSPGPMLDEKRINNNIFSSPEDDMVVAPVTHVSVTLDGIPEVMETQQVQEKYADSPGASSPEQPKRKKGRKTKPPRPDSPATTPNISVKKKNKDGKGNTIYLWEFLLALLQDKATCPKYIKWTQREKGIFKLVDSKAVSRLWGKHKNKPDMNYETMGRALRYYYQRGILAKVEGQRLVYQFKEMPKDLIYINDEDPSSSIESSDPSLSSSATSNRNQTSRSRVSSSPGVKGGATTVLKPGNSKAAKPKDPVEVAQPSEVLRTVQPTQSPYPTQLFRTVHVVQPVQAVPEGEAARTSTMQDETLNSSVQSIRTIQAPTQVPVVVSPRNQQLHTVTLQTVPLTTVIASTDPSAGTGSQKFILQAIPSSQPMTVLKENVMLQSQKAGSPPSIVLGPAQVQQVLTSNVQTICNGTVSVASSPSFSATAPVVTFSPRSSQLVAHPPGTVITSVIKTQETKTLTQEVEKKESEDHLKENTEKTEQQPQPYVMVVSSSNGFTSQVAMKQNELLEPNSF

In the case of TGTAAG, the binding signal with ELK1 was 1.06 fold enrichment (6-mer frequency, TF over GST control); with GABPA it was 1.03 fold enrichment (6-mer frequency, TF over GST control); with ERG it was 1.07 fold enrichment (6-mer frequency, TF over GST control); in the assay with ELF1, 1.11 fold enrichment (6-mer frequency, TF over GST control); with EHF, 1.16 fold enrichment (6-mer frequency, TF over GST control); with SPI1, 1.12 fold enrichment (6-mer frequency, TF over GST control). The binding signal is 1.06 fold enrichment (6-mer frequency, TF over GST control) with SPIB; 1.06 fold enrichment (6-mer frequency, TF over GST control) in the assay with FEV; 1.08 fold enrichment (6-mer frequency, TF over GST control) with ETV5; 1.06 fold enrichment (6-mer frequency, TF over GST control) with ELK4; 1.3 fold enrichment (6-mer frequency, TF over GST control) in the assay with ELF3; 1.06 fold enrichment (6-mer frequency, TF over GST control) with ETV1. For the same sequence, the binding signal was 1.11 fold enrichment (6-mer frequency, TF over GST control) with ERF; 1.03 fold enrichment (6-mer frequency, TF over GST control) with ETV3L; 1.04 fold enrichment (6-mer frequency, TF over GST control) in the assay with ETS2; 1.04 fold enrichment (6-mer frequency, TF over GST control) in the assay with ETV7; 1.17 fold enrichment (6-mer frequency, TF over GST control) in the assay with ETV3; 1.14 fold enrichment (6-mer frequency, TF over GST control) with ETV6.

The values are drawn from article PMC7862700, “An all-to-all approach to the identification of sequence-specific readers for epigenetic DNA modifications on cytosine”.
